Tests used:
Experiment in all cases: PBM binding z-score (relative to random genomic background probes); higher = stronger binding; sequences stand for … in GC…GCGATTGACAGCGTAGAATGAAGG
[1] = tested on: FXR:RXRa (NR concentration 270 nM, RXRa partner concentration 90 nM)
Outline: (§1)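 Binding z-scores were set against random background probes. The data came from custom Agilent 4×180K protein-binding microarrays carrying double-stranded probes with 34-nt variable regions, incubated 1 h with ligand-free nuclear receptor dimers. Partner-specific antibodies detected binding, and scanned fluorescence was regression-normalized.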

[2] = tested on: LXRa:RXRa (NR concentration 270 nM, RXRa partner concentration 90 nM)
Outline: as §1

[3] = tested on: LXRa homodimer (NR concentration 270 nM)
Outline: as §1

[4] = tested on: LXRb:RXRa (NR concentration 270 nM, RXRa partner concentration 90 nM)
Outline: as §1

[5] = tested on: LXRb homodimer (NR concentration 270 nM)
Outline: as §1

[6] = tested on: PPARa:RXRa (NR concentration 270 nM, RXRa partner concentration 90 nM)
Outline: as §1

[7] = tested on: PPARg:RXRa (NR concentration 180 nM, RXRa partner concentration 90 nM)
Outline: as §1

[8] = tested on: PPARg:RXRa 270nM:90nM, anti-RXR (NR concentration 270 nM, RXRa partner concentration 90 nM)
Outline: as §1

[9] = tested on: PPARg:RXRa 30nM:10nM, anti-RXR (NR concentration 30 nM, RXRa partner concentration 10 nM)
Outline: as §1

[10] = tested on: PPARg:RXRa 90nM:30nM, anti-RXR (NR concentration 90 nM, RXRa partner concentration 30 nM)
Outline: as §1

[11] = tested on: PPARg:RXRa DBDmut IVT, anti-RXR (DBD mutation: RXRa K156A/R161A, NR concentration 270 nM, RXRa partner concentration 90 nM)
Outline: as §1

[12] = tested on: PPARg:RXRa IVT, anti-PPARg (NR concentration 270 nM, RXRa partner concentration 90 nM)
Outline: as §1

[13] = tested on: PPARg DBDmut:RXRa IVT, anti-PPARg (DBD mutation: PPARg1 K132A/R137A, NR concentration 270 nM, RXRa partner concentration 90 nM)
Outline: as §1

[14] = tested on: PPARg DBDmut IVT, anti-PPARg (DBD mutation: PPARg1 K132A/R137A, NR concentration 270 nM)
Outline: as §1

[15] = tested on: PPARg homodimer (NR concentration 180 nM)
Outline: as §1

[16] = tested on: PXR:RXRa (NR concentration 270 nM, RXRa partner concentration 90 nM)
Outline: as §1

[17] = tested on: PXR homodimer (NR concentration 270 nM)
Outline: as §1

[18] = tested on: RARa:RXR (NR concentration 270 nM, RXRa partner concentration 90 nM)
Outline: as §1

[19] = tested on: RARa homodimer (NR concentration 270 nM)
Outline: as §1

[20] = tested on: RARb:RXRa (NR concentration 270 nM, RXRa partner concentration 90 nM)
Outline: as §1

Sequence	PBM binding z-score [1]	PBM binding z-score [2]	PBM binding z-score [3]	PBM binding z-score [4]	PBM binding z-score [5]	PBM binding z-score [6]	PBM binding z-score [7]	PBM binding z-score [8]	PBM binding z-score [9]	PBM binding z-score [10]	PBM binding z-score [11]	PBM binding z-score [12]	PBM binding z-score [13]	PBM binding z-score [14]	PBM binding z-score [15]	PBM binding z-score [16]	PBM binding z-score [17]	PBM binding z-score [18]	PBM binding z-score [19]	PBM binding z-score [20]
CCTAGCAGGCCAATTTGGGTCACTCAAGGCTTGA	1.3	1.3	-0.0886	1.16	-1.16	2.37	0.558	0.917	-0.434	0.671	2.7	2.91	-1.03	-1.39	0.323	1.12	-0.236	1.52	-0.55	1.29
TCTTGTAGATCAACAGGAGGTTCAGAAAGATCGA	0.027	-0.0973	-0.476	-0.000896	-0.414	0.453	-0.062	1.25	2.65	2.18	1.5	0.779	0.136	0.251	-0.725	0.256	-0.264	0.00715	-0.572	0.0281
TCTTGTAGATCAATAGTGGTTAAGAAAGTGCGCT	0.499	0.37	-0.000472	0.00968	0.297	0.451	-0.385	1.4	2.83	2.06	1.98	0.303	0.28	1.33	0.545	0.46	0.364	0.481	0.947	0.0691
AGACTGAGGTTAAGATCAGGGAAACAGAATACAT	2.11	1.75	-0.133	1.6	-0.417	2.92	1.21	1.18	0.748	0.879	0.0393	0.554	-0.0816	-0.0692	0.531	0.903	0.258	1.84	-0.0293	1.7
TCTATTAGTTGATTAGGGCAGCCGAAACAGCGGA	0.608	0.627	0.0696	0.52	0.663	1.01	0.0121	1.92	3.66	2.93	1.91	1.17	1.45	0.97	0.935	0.355	0.226	0.394	0.461	0.624
ATCTCTAGGTAAGAAGTTCAGTGAAAGAGAGGAC	0.325	0.566	0.243	0.366	0.539	0.924	1	2.09	0.954	1.86	1.18	1.29	0.696	1.32	1.05	0.898	1.32	0.518	0.598	1.49
ATCTCTAGGTCAAGATAGTTCAGTGAATGCAAAT	3.96	6.31	4.48	3.62	1.93	4.23	4.92	4.63	2.03	3.66	6.08	6.47	1.92	2.11	2.05	5.27	1.48	3.29	1.32	4.26
CGTCAAAGTTCAAGGTAGCGTAACAGAAAGCAGC	5.54	5.8	2.95	3.18	0.738	4.56	3.8	5.04	2.26	3.89	0.367	1.36	-0.0381	0.0782	3.03	3.84	2.73	3.35	0.828	5.01
ATCGAAAGGTCGAAGGTTAGTATACCCACCCGAA	4.06	3.5	0.517	3.05	0.649	4.71	4.46	5.12	2.51	4.28	0.165	2.11	1.15	0.865	1.68	3.34	0.404	4.69	1.42	3.76
TCTATTAGATGAAGGGCAACCGACGAGTCCGTTT	0.734	0.81	-0.159	0.733	0.205	0.841	0.575	2.01	3.7	2.93	2.54	0.861	0.95	0.278	0.308	0.796	1.11	0.642	0.636	1.47
CGTCTAAGGTCAGAGAGGTCAGTGAATGCCGAGT	6.73	5.75	3.47	5.03	0.521	5.48	4.02	5.03	1.38	3.5	3.8	3.69	0.924	-0.453	4.52	6.51	12	5.99	1.28	5.56
AGAACGAGGGCACGCTGAGTTGGTAGCAGAGTAG	0.682	0.402	-0.489	-0.113	-0.719	1.87	1.62	1.46	-0.03	0.942	4.25	3.68	0.349	-0.628	-0.387	0.612	-0.377	0.517	-1.12	2.46
CCACACAGGTGAAAGGTAACTCAGTCTGGTACGC	1.02	1.03	0.186	1.15	-0.0183	3.42	5.45	5.54	3.68	5.21	2.15	3.2	0.0609	0.1	1.3	1.22	0.292	1.76	0.461	1.38
CCTCGGAGGACGACAGGAGGTCAGAGCTGCCAGA	0.759	1.38	0.305	1.13	-0.711	1.8	0.288	0.213	-0.596	-0.215	-0.728	-0.00812	-0.427	-1.79	1.19	1.89	-0.155	2.06	0.247	2.18
ATCGAAAGGTCGTGAGGTGAGTAGACAGAAAGGC	5.21	4.15	0.0462	2.98	0.701	4.93	3.83	4.25	1.29	3.08	0.467	2.39	0.658	0.706	1.44	3.07	0.328	4.15	0.372	3.9
CATACAGGGTCAGCTAGGCCAGAGAAGGGACGGC	4.68	2.97	-0.0685	2.27	0.339	4.4	3.38	3.06	0.62	1.82	1.21	2.58	0.932	-0.117	1.9	2.24	0.0894	3.29	0.36	4.16
AAAACGAGGGCAATGAGTTGATAGCACGGGTGGC	0.531	0.364	-0.353	-0.0182	-0.657	1.55	2.02	1.44	0.0987	0.879	5.04	3.79	1.2	0.681	0.0756	1.86	4.72	0.593	-0.42	2.18
GCGAATGGGGCAAAGCAGGTTACCATAAGGTTGG	0.135	0.262	-0.483	0.474	-0.239	1.31	0.647	0.187	-0.478	-0.292	1.67	1.37	-0.887	-1.21	0.664	0.467	-0.414	0.571	-0.509	1.1
TCTCGGAGGACACGATGGTCAGAGCTTTCCAGAG	0.101	-0.284	-0.822	-0.381	-1.39	-0.0198	-0.18	0.7	1.73	1.07	1.01	-0.167	-0.797	-0.992	-1.04	-0.421	-0.66	-0.201	-0.829	1.51
CTCGAAAGGTCGTGCTCAGGTGAGTATACCAAAC	5.37	4.02	0.432	3.45	0.379	4.99	2.62	3.65	0.746	2.23	0.806	1.92	0.159	0.522	2.26	3.47	-0.155	4.39	0.399	3.9
CAAACTAGGTCACGAAAGGTCAAGGTCGAATGAC	7.28	7.82	6.86	6.75	1.7	6.43	10.6	8.38	7.12	8.5	8.73	9.06	5.16	2.59	5.42	6.88	3.03	7.71	3.81	5.62
GCTGCTAGGTCAACTTATGGTCAGCTAAAGCTCG	4.49	2.98	0.539	2.52	0.4	3.87	2.95	3.14	0.913	2.31	4.77	4.25	-0.352	-0.235	2.49	2.17	-0.587	3.6	0.316	4.4
TCTAGCAGGCCACAGGGTCACTCAAGAGGTACGG	1.75	1.69	-0.338	1.82	-1.09	3.23	2.19	3.02	2.18	2.65	1.57	2.41	0.0342	-1.16	1.75	2.71	-0.163	3.42	-0.568	2.63
CAAACTAGGTCACGATAGGTCAAAGTCGAATGAC	5.83	8.21	5.31	6.9	1.01	6.14	9.76	7.74	6.05	7.79	8.73	9.21	3.89	2.14	4.63	5.42	0.73	5.95	1.74	4.88
ACTCGGAAGACAAAGGTCAGAGCTACGCCAGTGA	3.29	3.7	1.47	3.28	0.387	4.48	4.43	4.75	2.83	4.83	0.385	1.77	0.488	-0.549	2.44	3.25	0.247	3.84	0.864	4.07
CATACTAGGTCACAGAGGTCAAAGTCCGTGCGTA	6.69	6.83	7.84	6.16	2.94	6.09	8.98	7.72	5.14	7.44	7.7	8.21	1.7	0.913	4.99	6.49	11.3	6.62	2.6	5.27
ACTAGCAGGCCAAGGGTCAATCAAGATTAGTCCG	3.02	2.94	0.134	2.96	-0.379	4.64	8.14	7.68	6.29	8.3	1.29	3.74	-0.502	-0.4	1.86	3.34	-0.202	4.28	-0.127	3.33
GTACCAAGATGAATAGGTCGTTGATGAGTAGGCG	-0.271	-0.137	-0.17	-0.161	-0.482	0.287	0.526	-0.163	-0.282	-0.197	-0.366	-0.096	-0.257	0.255	0.369	-0.0822	0.0588	0.0569	0.21	0.0592

— the supplement of paper PMC6555819
